Assay in all cases: NCI-60 one-dose screen, 48 h (100 = growth as untreated, 0 = no growth, -100 = all killed)
Holding throughout (settings): 10 µM unless noted

The subject of assay [1] is NCI-H23 lung.
The test system of assay [2] is NCI-H226 lung.
Assay [3] relates to NCI-H322M lung.
Assay [4] deals with HOP-62 NSCLC.
Assay [5] concerns NCI-H460 lung.
For assay [6], the system named is HOP-92 NSCLC.
Assay [7] concerns NCI-H522 lung.
In assay [8] the test system is A549/ATCC NSCLC.
Assay [9] concerns 786-0 renal.
Assay [10] concerns DU-145 prostate.
Assay [11] has as its system K-562 leukemia.
Assay [12] has as its system MALME-3M melanoma.
In assay [13] the test system is MDA-MB-231 breast.
Assay [14] concerns RXF 393 renal.
In assay [15] the test system is SF-268 CNS.
Assay [16] has as its system SF-295 CNS.
For assay [17], the system named is SF-539 CNS.
The test system of assay [18] is UACC-257 melanoma.
Assay [19] has as its system M14 melanoma.
For assay [20], the system named is COLO 205 colon.

About 83,000 compounds went through this panel and 20% of them were active in at least one assay; those are over-represented in the sample as a whole.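 Step 1: grow cells in 96-well plates. Step 2: add test compound at a single concentration. Step 3: incubate 48 h. Step 4: record percent growth.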 Unmarked numbers belong to inactive results. Calls of active or inactive are those of the source. The calls were made as follows: active = growth percent below 10; inactive = the rest.

As to `O=S(=O)(NCCCNc1cc(-c2c(-c3cccc(O)c3)nc3sccn23)ccn1)c1cccc2ccccc12`, the growth in [1] is 39.8%; in assay [2], 41.1%; in [3], 78.8%; in assay [4], 67.2%; in assay [5], 39.7%; in assay [6] it was 97.3%. For the same compound, the growth is 51.2% in [7]; 58.9% in [8]; 51.2% in assay [9]; 42.4% in assay [10]; 21.3% in assay [11]; 48.4% in assay [12]. The growth in assay [13] was 72.2%; in assay [14], 41.1%; in assay [15], 41.5%; in [16], 34.3%; in assay [17], 72.2%; in assay [18] it was 61.2%. Also, the growth in assay [19] was 45.4%.

Take `COc1ccc(OC)c(/C=C/C(=O)N/N=C/c2ccc(Cl)cc2)c1`: the growth in assay [1] is 34.8%; in assay [2] it was 73.1%; in [3], 41.3%; in assay [4], 37.9%; in [5], 5.19% (active); in [6], 77.7%. Besides, the growth in [7] was -36.2% (active); in assay [8], 27.8%; in assay [9], 16.7%; in assay [10], 14.8%; in assay [11], 14%; in [12] it was 54.1%. The growth is 28.1% in [13]; -19.8% (active) in assay [14]; 33.2% in assay [15]; 31.8% in assay [16]; -43.2% (active) in assay [17]; 53% in assay [18]. For the same compound, the growth in assay [19] was -34.4% (active).

Take `COc1ccc(-c2conc2-c2ccccc2)cc1`: the growth in [1] was 29.1%; in [2] it was 70.5%; in [3], 46.3%; in assay [4], 42.4%; in [5] it was 7.41% (active); in assay [6], 71.4%. The growth in [7] was -6.84% (active); in assay [8], 23.3%; in [9] it was 27%; in assay [10], 11.5%; in assay [11] it was 13.3%; in [12], 56.2%. Besides, the growth was 11.6% in [13]; -21.8% (active) in [14]; 44.6% in assay [15]; 16.3% in [16]; -23.4% (active) in [17]; 71.5% in [18]. In addition, in [19], the growth was 6.54% (active).

Take `NC1=NC(c2cccc(Br)c2)c2sc3ccc(Cl)cc3c2N1` (stereo not given): the growth in assay [1] was 86.3%; in assay [2] it was 78.4%; in assay [3], 89.6%; in [4], 91.5%; in assay [5], 98.6%; in assay [6] it was 96.7%. Also, the growth in assay [7] is 87.8%; in assay [8], 98%; in assay [9], 94.8%; in assay [10], 111%; in assay [11] it was 86.6%; in assay [12] it was 95.6%. The growth in [13] is 88.4%; in [14], 110%; in [15], 94%; in [16] it was 103%; in [17], 108%; in assay [18], 98.8%. Moreover, the growth in assay [19] was 98.4%.

Take `O=c1c2cc(F)ccc2sc2c(N3CCNCC3)nc3ccccc3c12`: the growth is 68.8% in [1]; 88% in assay [2]; 60.3% in assay [3]; 61.4% in assay [4]; -76.4% (active) in assay [5]; 36.8% in assay [6]. Further, the growth in assay [7] is 39.3%; in assay [8], 34.4%; in assay [9] it was 65.7%; in [10], -31.5% (active); in assay [11], -38.2% (active); in assay [12] it was 84.8%. The growth in [13] is -29.1% (active); in [14], 58.1%; in assay [15], 55.1%; in assay [16] it was 92.1%; in assay [17] it was 29.8%; in assay [18] it was 92.1%. In assay [19], the growth is -52.7% (active).

On to `CS(=O)(=O)N(c1cc(-c2ccc3ncnc(Nc4ccc(F)c(Cl)c4)c3c2)cnc1Cl)S(C)(=O)=O`, for which the growth was 34.7% in assay [1]; 59.1% in [2]; 34.8% in [3]; 42% in assay [4]; 34.2% in assay [5]; -12.2% (active) in assay [6]. In addition, the growth was 52.5% in assay [7]; 57.3% in [8]; 35% in assay [9]; 47.3% in [10]; 50.5% in assay [11]; 9.57% (active) in assay [12]. The growth is 44.3% in [13]; -6.35% (active) in [14]; 32.3% in assay [15]; 34% in assay [16]; 39.9% in assay [17]; 38.8% in assay [18]. In addition, the growth in assay [19] is 43.6%.

For `O=C(Nc1ccc(I)cc1F)c1cc(I)ccc1O`, the growth is -13.4% (active) in assay [1]; -4.51% (active) in assay [2]; -3.09% (active) in assay [3]; 16.8% in [4]; 2.89% (active) in assay [5]; -20.5% (active) in assay [6]. Also, the growth in assay [7] is -5.05% (active); in assay [8], 10.9%; in assay [9], 2.12% (active); in assay [10], 21.2%; in assay [11] it was 7.64% (active); in assay [12] it was -26.9% (active). In addition, the growth in assay [13] was -34.7% (active); in assay [14], -9.34% (active); in assay [15], 13.6%; in assay [16], -34% (active); in [17] it was 9.88% (active); in assay [18] it was -17% (active). Moreover, in [19], the growth was 5.74% (active).

Turning to `CCN1C(=O)N(CC)C2Nn3c(s/c(=C\c4ccc([N+](=O)[O-])cc4)c3=O)=NC21` (stereo not given), the growth in [1] was 69.3%; in assay [2], 80.1%; in assay [3], 89.7%; in [4], 96.2%; in assay [5] it was 98.3%; in assay [6], 84.1%. Besides, the growth in assay [7] was 9.71% (active); in assay [8], 82.4%; in assay [9], 85.1%; in [10], 91.8%; in assay [11], 29.4%; in assay [12], 70.3%. Moreover, the growth in assay [13] was 47.8%; in [14], 103%; in assay [15] it was 90%; in assay [16], 93.9%; in [17] it was 94.3%; in [18], 43.4%. Besides, the growth in assay [19] is 48%.

As for `COc1cccc(/C=C2\C=C(c3ccccc3)N(Cc3ccccc3)C2=O)c1`, the growth in assay [1] was 71.1%; in [2], 73%; in [3] it was 51%; in assay [4] it was 69.4%; in assay [5], 72.3%; in [6] it was 18.1%. Besides, the growth in assay [7] was 56.4%; in assay [8], 47.9%; in [9], 57.3%; in assay [20] it was 74.3%; in assay [10], 93.9%; in assay [11] it was 36.1%. Further, the growth in assay [12] was 98.2%; in assay [14] it was 39.8%; in assay [15], 56.2%; in [16], 44.6%; in assay [17], 53.3%; in [18], 83.3%. Moreover, the growth in assay [19] was 5.88% (active).

`O=C1/C(=C/c2ccc(F)cc2)Sc2c(Br)cccc21`: the growth in [1] is 50%; in assay [2], 79.4%; in assay [3], 72.6%; in assay [4] it was 69.1%; in assay [5], 93.6%; in assay [6] it was -3.06% (active). In addition, the growth was 70.9% in [7]; 68.9% in [8]; 100% in assay [9]; 105% in assay [20]; 99.7% in [10]; 80% in assay [11]. Further, the growth in assay [12] is 99.9%; in assay [14], 85.8%; in assay [15], 79%; in assay [16], 87.3%; in assay [17], 75.5%; in assay [18] it was 85.9%. In addition, in [19], the growth is 92.8%.

With `COc1ccc(C2C(N)=NNC2c2cccc(O)c2)cc1` (stereo not given), the growth in assay [1] was 90.2%; in assay [2], 84%; in assay [3] it was 90.6%; in [4], 90.2%; in [5], 115%; in [6] it was 88.3%. Besides, the growth was 89.2% in assay [7]; 99.8% in assay [8]; 108% in assay [9]; 125% in assay [10]; 89% in assay [11]; 88.5% in assay [12]. Besides, the growth was 104% in [13]; 97.2% in assay [14]; 99.4% in assay [15]; 92.1% in [16]; 95.4% in [17]; 107% in [18]. Further, the growth in assay [19] was 104%.

`COc1cccc(Cc2nn3cc(-c4ccccc4)nc3s2)c1`: the growth in assay [1] was 97.4%; in assay [2] it was 110%; in [3], 91.8%; in [4] it was 95.2%; in [5] it was 105%; in assay [6] it was 84.8%. For the same compound, the growth in assay [7] was 70.3%; in assay [8] it was 94.4%; in assay [9], 52%; in [10], 94.4%; in assay [11], 27.7%; in assay [12] it was 96.2%. The growth in assay [13] is 78.9%; in assay [14], 117%; in assay [15], 89.2%; in [16], 103%; in [17], 102%; in assay [18], 89.7%. In [19], the growth was 84.1%.

As to `c1ccc(Nc2cc(-c3cccnc3)[nH]n2)cc1`, the growth was 105% in [1]; 94.1% in assay [2]; 95.5% in assay [3]; 84% in assay [4]; 111% in assay [5]; 94.4% in assay [6]. For the same compound, the growth in assay [7] is 89.5%; in assay [8] it was 93.3%; in [9] it was 98.1%; in [10] it was 100%; in assay [11], 101%; in [12], 118%. In addition, the growth in assay [13] is 107%; in assay [14], 107%; in assay [15], 85.8%; in [16], 97.6%; in assay [17], 70.2%; in assay [18], 100%. The growth in assay [19] is 117%.

For `COC(=O)[C@H](C)NC(=O)NC(=O)NC(=O)CI`, the growth in assay [1] is 86.2%; in assay [2] it was 89.2%; in assay [3], 103%; in [4], 98.4%; in assay [5], 104%; in assay [6], -21.4% (active). The growth in assay [7] is -75% (active); in assay [8], 96.4%; in assay [9], 63.9%; in assay [20] it was 32%; in assay [10] it was 84.5%; in [11], 7.73% (active). Moreover, the growth was -53.9% (active) in [12]; 59.1% in [14]; 82.6% in [15]; 91.9% in assay [16]; 94.6% in assay [17]; 104% in [18]. Further, in assay [19], the growth was 58.5%.

Regarding `Cc1cccc2c3c(sc12)C(c1ccc(Cl)cc1)C(C#N)=C(/N=C/c1ccc(Cl)cc1)O3` (stereo not given), the growth in [1] is 27.2%; in [2], 18%; in assay [3], 49.9%; in assay [4], 42%; in [5], 6.47% (active); in assay [6], 96.5%. Also, the growth in assay [7] was 22.8%; in assay [8] it was 30.9%; in assay [9], 31.9%; in [10], 20.1%; in assay [11], 8.84% (active); in assay [12], 56.6%. Also, the growth is 28.5% in assay [13]; -15.3% (active) in assay [14]; 44.6% in assay [15]; 1.19% (active) in assay [16]; -13.7% (active) in assay [17]; 65.1% in assay [18]. For the same compound, the growth in assay [19] was 4.4% (active).

Source of the values: PubChem BioAssay (NCI).
